# Key:
# Experiment in all cases: PBM binding z-score (relative to random genomic background probes); higher = stronger binding; sequences stand for … in GC…GCGATTGACAGCGTAGAATGAAGG
# [1] = system: FXR:RXRa (NR concentration 270 nM, RXRa partner concentration 90 nM)
# Summary of the method: (§1)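 Antibodies against each partner of ligand-free nuclear receptor dimers (one per run) detected binding on custom Agilent 4×180K protein-binding microarrays after 1 h incubation. The double-stranded probes had 34-nt variable regions carrying direct-repeat seeds, single-nucleotide variants, half-site ablations and random human genomic background sequences. Binding z-scores, from regression-normalized fluorescence, use the random background probes as reference.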
# [2] = system: LXRa:RXRa (NR concentration 270 nM, RXRa partner concentration 90 nM)
# Summary of the method: as §1
# [3] = system: LXRa homodimer (NR concentration 270 nM)
# Summary of the method: as §1
# [4] = system: LXRb:RXRa (NR concentration 270 nM, RXRa partner concentration 90 nM)
# Summary of the method: as §1
# [5] = system: LXRb homodimer (NR concentration 270 nM)
# Summary of the method: as §1
# [6] = system: PPARa:RXRa (NR concentration 270 nM, RXRa partner concentration 90 nM)
# Summary of the method: as §1
# [7] = system: PPARg:RXRa (NR concentration 180 nM, RXRa partner concentration 90 nM)
# Summary of the method: as §1
# [8] = system: PPARg:RXRa 270nM:90nM, anti-RXR (NR concentration 270 nM, RXRa partner concentration 90 nM)
# Summary of the method: as §1
# [9] = system: PPARg:RXRa 30nM:10nM, anti-RXR (NR concentration 30 nM, RXRa partner concentration 10 nM)
# Summary of the method: as §1
# [10] = system: PPARg:RXRa 90nM:30nM, anti-RXR (NR concentration 90 nM, RXRa partner concentration 30 nM)
# Summary of the method: as §1
# [11] = system: PPARg:RXRa DBDmut IVT, anti-RXR (DBD mutation: RXRa K156A/R161A, NR concentration 270 nM, RXRa partner concentration 90 nM)
# Summary of the method: as §1
# [12] = system: PPARg:RXRa IVT, anti-PPARg (NR concentration 270 nM, RXRa partner concentration 90 nM)
# Summary of the method: as §1
# [13] = system: PPARg DBDmut:RXRa IVT, anti-PPARg (DBD mutation: PPARg1 K132A/R137A, NR concentration 270 nM, RXRa partner concentration 90 nM)
# Summary of the method: as §1
# [14] = system: PPARg DBDmut IVT, anti-PPARg (DBD mutation: PPARg1 K132A/R137A, NR concentration 270 nM)
# Summary of the method: as §1
# [15] = system: PPARg homodimer (NR concentration 180 nM)
# Summary of the method: as §1
# [16] = system: PXR:RXRa (NR concentration 270 nM, RXRa partner concentration 90 nM)
# Summary of the method: as §1
# [17] = system: PXR homodimer (NR concentration 270 nM)
# Summary of the method: as §1
# [18] = system: RARa:RXR (NR concentration 270 nM, RXRa partner concentration 90 nM)
# Summary of the method: as §1
# [19] = system: RARa homodimer (NR concentration 270 nM)
# Summary of the method: as §1
# [20] = system: RARb:RXRa (NR concentration 270 nM, RXRa partner concentration 90 nM)
# Summary of the method: as §1
Sequence,PBM binding z-score [1],PBM binding z-score [2],PBM binding z-score [3],PBM binding z-score [4],PBM binding z-score [5],PBM binding z-score [6],PBM binding z-score [7],PBM binding z-score [8],PBM binding z-score [9],PBM binding z-score [10],PBM binding z-score [11],PBM binding z-score [12],PBM binding z-score [13],PBM binding z-score [14],PBM binding z-score [15],PBM binding z-score [16],PBM binding z-score [17],PBM binding z-score [18],PBM binding z-score [19],PBM binding z-score [20]
GCTAGTTGGTCAGTAAAAGGTCACACACCGGTCG,3.43,4.13,4.61,3.79,0.823,4.31,3.03,4.23,2.21,4.37,1.12,2.86,-0.0862,0.91,4.27,4.95,1.3,5.91,3.23,4.19
TCTCGGAGGACACGAAGGACAGAGCTTTCCAGAG,0.358,-0.306,-0.452,-0.355,-1.07,-0.0833,0.271,0.836,2.13,1.3,1.14,0.0636,-0.366,-1.09,-0.347,-0.352,-0.367,0.0176,-1.01,1.54
TTACCAAGGTGAGCTGAGGTCGTTGCTCCAACTC,1.27,1.21,-0.608,0.819,-1.17,1.42,-0.334,0.661,-0.351,0.141,1.08,2.12,-0.398,-1.21,-0.419,4.75,0.304,1.6,-0.876,1.74
TAGCCTAGGTCATGCAGGCCAGTATAGTGTCGGC,3.92,2.91,0.151,1.7,-0.186,3.38,2.19,2.37,0.209,1.34,1.84,2.9,0.61,0.0782,1.52,1.77,-0.409,2.37,-0.161,3.66
CCTACCGGGCCATCAGGTCATTGATATCAACGTT,1.4,1.26,1.91,1.66,0.209,1.93,0.875,1.59,-0.00582,1.09,0.52,1.97,-0.847,-0.348,1.25,1.64,0.864,1.95,0.127,2.21
ATCGAAGGGTCGACGAGGTGAGTATACACCGTTT,1.51,0.812,-0.587,0.951,-0.33,2.44,1.3,0.831,0.448,0.6,-0.299,0.882,-0.145,0.665,0.411,1.11,-0.598,2.02,-0.471,2.3
GCCAGTTGGTCAGTAAAAGGTCACACACCGGTCG,3.07,4.03,4.4,3.89,-0.0245,4.36,2.75,4.34,1.84,3.62,0.399,2.44,0.21,0.231,3.78,5.1,1.14,5.76,1.88,4.14
ACTATTAGTTGAGACGAGGGCAAACGATAGGTTG,0.392,0.212,0.35,0.169,0.32,0.382,0.773,0.206,0.117,0.161,0.0525,0.456,1.03,1.15,0.189,1.83,0.478,0.637,0.392,0.841
TAGCCTAGGTCACTGGGCCAGTATAGTACGCATC,3.22,2.31,-0.331,1.92,-0.779,4,5.05,4.62,1.68,3.41,3.48,5.27,1.2,0.865,0.976,1.32,-0.648,1.93,-0.15,3.91
CGAACGAGGGCATGGGTTGATAGCAAATGCCGAT,0.548,0.397,-0.228,0.329,-0.69,2.01,3.1,3.6,1.43,3.25,2.5,2.69,-0.338,0.301,0.704,0.517,0.232,0.938,-0.224,2.05
GTACCATGGTGAATAGGTCGTTGATGAGTAGGCG,-0.238,0.114,-0.331,-0.0798,-0.524,0.641,0.623,0.293,-0.175,0.119,0.107,0.275,-0.162,0.3,0.352,0.151,-0.347,0.29,-0.148,0.41
TCTATTAGATGAAGGGCAACCGACGAGTCCGTTT,0.734,0.81,-0.159,0.733,0.205,0.841,0.575,2.01,3.7,2.93,2.54,0.861,0.95,0.278,0.308,0.796,1.11,0.642,0.636,1.47
TCTATTAGTTGATTAGGGCAACTGAAACAGCGGA,0.195,0.677,0.0182,0.747,0.522,0.782,0.0466,1.87,3.5,2.6,2.22,1.45,1.14,0.725,-0.0911,0.233,0.247,0.283,0.703,0.768
GCTGCTAGGTCAACTGATGGTCAGCTGAAGCTCG,4.05,3.09,0.169,1.83,-0.22,3.62,2.6,2.86,0.554,2.21,4.69,3.93,-0.679,-0.202,1.06,1.45,-0.515,2.72,-0.515,4.31
GCGACTGGGGCAACAGCAGGTTACCATAACTTAA,0.03,1.28,-0.408,0.734,-0.94,1.25,1.43,1.47,-0.0459,0.485,4.72,3.85,-0.661,-0.485,0.0811,0.146,-0.288,0.56,-0.561,1.02

# Source: the supplement of paper PMC6555819
